Experimental data: PubChem BioAssay (NCATS)
Several values for one entry are separate records, joined by “and”; a condition that tells them apart may be missing. Equal values may be shown once. Records with an inconclusive call do not appear. Some compounds were tested as several samples or in several runs, with calls that do not always agree. Activity calls are given as the source filed them. Unless noted, the call rests on the fitted dose curve; in most records, active means well fitted curve in the direction sought with a large enough effect; inconclusive means small, poorly fitted or top-dose-only effect, or another doubt; inactive means no such curve, though single readings can be large; an effect the other way counts as inactive or inconclusive.

Legend:
Es-2 = experiment: Primary qHTS to identify gynecologic anti-cancer compounds using libraries of approved drugs and bioactive compounds (AID 1345084); details: Gynecologic cancer cell panel viability, ATPlite luminescence, 48 h; series mostly up to 57.5 µM; further: nearly all actives have a fitted effect of over 55% in size; further: potency means the concentration at half of the fitted maximal effect
How it was run: (§1)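 Five-concentration response, 48 h; readout is ATP-driven luciferase luminescence.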

HeLa = experiment: as above; details: Gynecologic cancer cell panel viability, ATPlite luminescence, 48 h; series mostly up to 57.5 µM
How it was run: as §1

Hek293T = experiment: as above; details: Gynecologic cancer cell panel viability, ATPlite luminescence, 48 h, control line for the selectivity index; series mostly up to 57.5 µM
How it was run: as §1

JEG-3 = experiment: as above; details: Gynecologic cancer cell panel viability, ATPlite luminescence, 48 h; series mostly up to 57.5 µM
How it was run: as §1

OV90 = experiment: as above; details: Gynecologic cancer cell panel viability, ATPlite luminescence, 48 h; series mostly up to 57.5 µM
How it was run: as §1

PA-1 = experiment: as above; details: Gynecologic cancer cell panel viability, ATPlite luminescence, 48 h; series mostly up to 57.5 µM
How it was run: as §1

Tov-21-G = experiment: as above; details: Gynecologic cancer cell panel viability, ATPlite luminescence, 48 h; series mostly up to 57.5 µM
How it was run: as §1

Tov112D = experiment: as above; details: Gynecologic cancer cell panel viability, ATPlite luminescence, 48 h; series mostly up to 57.5 µM
How it was run: as §1

[1] = Drug repurposing screens with cells derived from glioblastoma tumor samples (AID 1345199); details: GBM patient neurospheres viability, ATP luminescence, 48 h; further: nearly all actives have a fitted effect of over 40% in size; further: potency means the concentration at half of the fitted maximal effect; on activity, negative = cell killing: on the % scale 0 is the no-effect control and ±100 the full control effect
How it was run: (§2)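 Primary testing used CD133+ neurospheres from four GBM patients, seven concentrations, 48 h exposure and ATP-based viability; confirmation added three slower-growing patient lines.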

astro = experiment: as above; details: viability, ATP luminescence, 48 h; series mostly up to 45.9 µM
How it was run: as §2

[2] = target: Nuclear receptor subfamily 1 group I member 2 (Rattus norvegicus) (UniProt Q9R1A7); experiment: qHTS assay for small molecule activators of the rat pregnane X receptor (rPXR) signaling pathway (AID 651751; call rule not given here; further: 0% is about no effect); details: rPXR reporter cells, luciferase (One-Glo), 24 h
Chain of Nuclear receptor subfamily 1 group I member 2 (Rattus norvegicus) (Q9R1A7 whole entry, looked up): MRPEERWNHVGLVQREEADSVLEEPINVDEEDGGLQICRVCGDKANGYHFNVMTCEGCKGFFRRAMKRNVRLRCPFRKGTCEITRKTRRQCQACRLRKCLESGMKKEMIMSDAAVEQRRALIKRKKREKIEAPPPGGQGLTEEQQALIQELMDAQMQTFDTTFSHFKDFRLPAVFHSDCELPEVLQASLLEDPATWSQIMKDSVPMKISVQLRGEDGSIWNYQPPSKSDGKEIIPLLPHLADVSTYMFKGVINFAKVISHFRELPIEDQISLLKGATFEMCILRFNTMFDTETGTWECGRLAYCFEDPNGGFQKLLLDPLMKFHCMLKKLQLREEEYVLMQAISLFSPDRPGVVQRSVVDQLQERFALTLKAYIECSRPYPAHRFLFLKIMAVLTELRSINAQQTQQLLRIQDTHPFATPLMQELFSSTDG

[3] = qHTS assay for small molecule activators of the human pregnane X receptor (PXR) signaling pathway (AID 720659; call rule not given here; further: 0% is about no effect)
[4] = qHTS assay to identify inhibitors of the type 1 interferon - major histocompatibility complex class I in skeletal muscle: Counter screen cell viability and HiBit confirmation (AID 1347412); details: iHSKM muscle cells + IFN-b, HiBiT or CellTiter-Glo, 24 h; Viability; at 45.9 µM (top of the series); further: on the % scale 0 is the no-effect control and ±100 the full control effect; nearly all actives have a fitted effect of over 60% in size
How it was run: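 CRISPR HLA-B*08:01-HiBit immortalized human myoblasts (C25cl48) stimulated with 4 ng/ml IFN-beta and compounds (12-point 1:3, top 46 uM final) for 24 h at 37 C. Duplicate plates read by HiBit lytic luminescence or CellTiter Glo ATP.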

SKOV3 = experiment: Primary qHTS to identify gynecologic anti-cancer compounds using libraries of approved drugs and bioactive compounds (AID 1345084); details: Gynecologic cancer cell panel viability, ATPlite luminescence, 48 h; series mostly up to 57.5 µM; further: nearly all actives have a fitted effect of over 55% in size; further: potency means the concentration at half of the fitted maximal effect
How it was run: as §1

[5] = at 20 µM (top of the series), tumour line C
[6] = at 21.2 µM (top of the series), tumour line B
[7] = at 21.2 µM (top of the series), tumour line D
[8] = at 45.9 µM (top of the series), tumour line B
[9] = at 45.9 µM (top of the series), tumour line D
[10] = at 46.1 µM (top of the series), tumour line C

Cc1cc(=O)oc2cc(O)ccc12
inactive: Potency (Es-2) | Potency (HeLa) | Potency (Hek293T) | Potency (JEG-3) | Potency (OV90) | Potency (PA-1) | Potency (Tov-21-G) | Potency (Tov112D) | activity, negative = cell killing [1, 5] -8.91% | activity, negative = cell killing [1, 6] -9.65% | activity, negative = cell killing [1, 7] -8.02% | Potency (astro)

CCCCc1ccc2nc(NC(=O)OC)[nH]c2c1
active: Potency (Es-2) 562 nM | Potency (HeLa) 398 nM | Potency (OV90) 1.58 µM | Potency (PA-1) 282 nM | Potency (Tov-21-G) 631 nM | Potency (Tov112D) 251 nM

Nc1ccc(S(N)(=O)=O)cc1
inactive: Potency (Es-2) | Potency (HeLa) | Potency (Hek293T) | Potency (JEG-3) | Potency (OV90) | Potency (PA-1) | Potency (Tov-21-G) | Potency (Tov112D) | Potency (astro) | max response [2] 5.05% | outcome [3]

CCCOc1ccc2nc(NC(=O)OC)[nH]c2c1
active: Potency (Es-2) 631 nM | Potency (HeLa) 282 nM | Potency (JEG-3) 1000 nM | Potency (PA-1) 282 nM | Potency (Tov-21-G) 316 nM | Potency (Tov112D) 316 nM
inactive: activity change, negative = inhibition [4] -24.3%

NNc1nncc2ccccc12
inactive: Potency (Es-2) | Potency (HeLa) | Potency (Hek293T) | Potency (JEG-3) | Potency (PA-1) | Potency (SKOV3) | Potency (Tov-21-G) | Potency (Tov112D) | activity, negative = cell killing [1, 5] -13.5% | activity, negative = cell killing [1, 6] -20% | activity, negative = cell killing [1, 7] -12.5% | Potency (astro)

CCCc1cc(=O)[nH]c(=S)[nH]1
inactive: Potency (Es-2) | Potency (HeLa) | Potency (Hek293T) | Potency (JEG-3) | Potency (OV90) | Potency (PA-1) | Potency (Tov-21-G) | Potency (Tov112D) | activity, negative = cell killing [1, 8] -8.42% | activity, negative = cell killing [1, 9] -9.52% | activity, negative = cell killing [1, 10] -10.7% | Potency (astro) | max response [2] -3.12% and -0.189% | outcome [3]

O=C(NOCC1CC1)c1ccc(F)c(F)c1Nc1ccc(I)cc1Cl
28.2 µM (active) and inactive: Potency (Tov112D)
active: Potency (OV90) 7.08 µM and 3.55 µM | Potency (astro) 2510 nM
inactive: Potency (Es-2) | Potency (HeLa) | Potency (Hek293T) | Potency (JEG-3) | Potency (SKOV3)

COc1cc(C(C)=O)ccc1OCCCN1CCC(c2noc3cc(F)ccc23)CC1
inactive: Potency (Es-2) | Potency (HeLa) | Potency (JEG-3) | Potency (PA-1) | Potency (Tov-21-G) | Potency (Tov112D) | Potency (astro)

Cc1cccc(CN2CCN(C(c3ccccc3)c3ccc(Cl)cc3)CC2)c1 (stereo not drawn)
inactive: Potency (Es-2) | Potency (HeLa) | Potency (Hek293T) | Potency (JEG-3) | Potency (PA-1) | Potency (SKOV3) | Potency (Tov-21-G) | Potency (Tov112D) | activity, negative = cell killing [1, 5] -7.92% | Potency (astro)
active: Potency ([1]; tumour line A) 5620 nM

CC[C@]1(O)C[C@H]2CN(CCc3c([nH]c4ccccc34)[C@@](C(=O)OC)(c3cc4c(cc3OC)N(C=O)[C@H]3[C@@](O)(C(=O)OC)[C@H](OC(C)=O)[C@]5(CC)C=CCN6CC[C@]43[C@@H]65)C2)C1
active: Potency (Es-2) 891 nM | Potency (HeLa) 891 nM | Potency (OV90) 1.78 µM | Potency (PA-1) 199 nM | Potency (Tov112D) 178 nM | Potency ([1]; tumour line A) 20 nM
inactive: activity, negative = cell killing [1, 9] -44.9%

COc1c2occc2cc2ccc(=O)oc12
inactive: Potency (Es-2) | Potency (HeLa) | Potency (JEG-3) | Potency (OV90) | Potency (PA-1) | Potency (SKOV3) | Potency (Tov-21-G) | Potency (Tov112D) | activity, negative = cell killing [1, 8] -22.6% | activity, negative = cell killing [1, 9] -10.6% | activity, negative = cell killing [1, 10] -21.4% | Potency (astro) | max response [2] 0.0225% and 5.31%

CCCCN(CCCC)CCC(O)c1cc2c(Cl)cc(Cl)cc2c2cc(C(F)(F)F)ccc12 (stereo not drawn)
active: Potency ([1]; tumour line A) 11200 nM | Potency ([1]; tumour line B) 10000 nM | Potency ([1]; tumour line D) 11200 nM
inactive: Potency (Es-2) | Potency (HeLa) | Potency (Hek293T) | Potency (JEG-3) | Potency (PA-1) | Potency (Tov-21-G) | Potency (Tov112D) | activity, negative = cell killing [1, 5] -14% | Potency (astro)

CN(C)CCCC1(c2ccc(F)cc2)OCc2cc(C#N)ccc21 (stereo not drawn)
inactive: Potency (Es-2) | Potency (HeLa) | Potency (Hek293T) | Potency (JEG-3) | Potency (PA-1) | Potency (SKOV3) | Potency (Tov-21-G) | Potency (Tov112D)
